Vif-APOBEC3F blk: inhibitors of Vif-A3F interaction; HeLa A3F-eYFP + Vif (tagged APOBEC3F with the HIV-1 protein that degrades it), YFP fluorescence increase; Potency, µM (highest dose often 46.1 µM); 0.2% of 390,000 active; further: nearly all actives have a fitted effect of over 65% in size
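HeLa cells stably expressing A3F-eYFP plus Vif, plated and incubated overnight at 37 deg C, then exposed to compounds overnight at 37 deg C. Blocked degradation read as raised yellow fluorescence (Ex 488/Em 500-530).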
Vif-A3G inh: inhibitors of Vif-APOBEC3G interaction; Potency, µM (highest dose often 46.1 µM), most hits filed as inhibitors; Q9HC16; HeLa A3G-eYFP + Vif (tagged APOBEC3G with the HIV-1 protein that degrades it), YFP fluorescence, overnight; 0.076% of 410,000 active; further: nearly all actives have a fitted effect of over 60% in size
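Read-out is eYFP fluorescence (Ex 488/Em 500-530) from Vif-expressing HeLa A3G-eYFP cells; more signal means A3G escaped Vif-mediated degradation. Cells plated overnight, compound pinned in, incubated overnight at 37 deg C.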
IDH1 R132H inh: inhibitors of human mutant IDH1 R132H; O75874; AID 602179; IDH1-R132H enzyme, NADPH consumption, diaphorase/resazurin fluorescence; 0.093% of 390,000 active; Potency, µM (series often up to 76.6 µM), hits mostly inhibitors; further: nearly all actives have a fitted effect of over 65% in size
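IDH1-R132H (0.5 ug/mL dispensed) in pH 7.5 Tris buffer was preincubated 30 min with compound, then given a substrate mix of 0.016 mM NADPH and 2 mM alpha-KG for 80 min at room temperature; remaining NADPH was read by diaphorase/resazurin fluorescence.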
Tb PGK inh: inhibitors of T. brucei phosphoglycerate kinase | P07378 | PGK/GAPDH coupled, Kinase-Glo luminescence, 60 min | Potency, µM (highest dose often 57.5 µM), usual class: inhibitors | 0.043% of 380,000 active | AID 602233; further: nearly all actives have a fitted effect of over 60% in size
Target sequence (P07378 whole entry, looked up): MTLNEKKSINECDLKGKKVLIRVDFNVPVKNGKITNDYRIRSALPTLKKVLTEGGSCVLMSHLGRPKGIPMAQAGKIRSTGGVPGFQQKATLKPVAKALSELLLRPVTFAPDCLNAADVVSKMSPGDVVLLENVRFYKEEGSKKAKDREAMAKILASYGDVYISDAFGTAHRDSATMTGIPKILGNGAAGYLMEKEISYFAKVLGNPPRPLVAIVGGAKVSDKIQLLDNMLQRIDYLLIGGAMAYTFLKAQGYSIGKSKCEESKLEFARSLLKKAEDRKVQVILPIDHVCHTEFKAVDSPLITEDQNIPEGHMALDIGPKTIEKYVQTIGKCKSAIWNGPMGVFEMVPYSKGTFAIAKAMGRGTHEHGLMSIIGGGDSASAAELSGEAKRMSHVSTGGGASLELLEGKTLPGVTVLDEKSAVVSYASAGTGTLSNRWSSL
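Luminescent ATP detection (Kinase-Glo Plus) follows a 60-minute room-temperature incubation, with wells lacking PGK as controls. Buffer: 100 mM TEA (pH 7.6), 5 mM MgCl2, 0.01% Tween-20. Coupling enzyme GAPDH (100 nM final) supplies unstable 1,3-BPG in-well.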
Pin1 inhibitor: human Pin1 inhibition; AID 504891; Potency, µM (top dose mostly 115 µM), most hits filed as inhibitors; 0.009% of 390,000 active; Pin1 FP peptide displacement, HiFluor488, 10 min; active means well fitted inhibition curve with a large enough effect in the polarisation, with a control signal flat, not every such curve was filed as active; inconclusive means small, poorly fitted or top-dose-only effect, or effect the other way, or a change in a side signal; inactive means no such curve, though single readings can be large or run the other way; the % refers to the polarisation
Target sequence (Q13526 whole entry, looked up): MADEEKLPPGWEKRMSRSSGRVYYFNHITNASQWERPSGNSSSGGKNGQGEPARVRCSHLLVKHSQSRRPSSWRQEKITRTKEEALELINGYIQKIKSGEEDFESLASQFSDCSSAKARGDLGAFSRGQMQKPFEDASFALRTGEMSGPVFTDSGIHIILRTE
LDHA block: LDHA (human) enzyme inhibition. P00338. purified LDHA, NADH/diaphorase-resazurin fluorescence; hits give low values. activity change, % (values are at about 110 or 230 µM). 0.15% of 480,000 active. AID 1347041; in the data active means activity change below about -30%; inconclusive means mostly about -25% to -30%
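Resorufin fluorescence (ex540/em590), read at 0 and 20 min after diaphorase/resazurin addition, reports the NADH left after a 5 min room-temperature reaction of 2 nM human LDH5 with 0.06 mM NADH and 0.2 mM pyruvate.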
Hits are given with their value; – = inactive; ? = inconclusive; · = not tested or not shown; ! = a repeat was not active. A selection: hits, their analogues and other compounds. The true share with any hit is near 0.49%. Unless noted, the call rests on the fitted dose curve; in most records, active means well fitted curve in the direction sought with a large enough effect; inconclusive means small, poorly fitted or top-dose-only effect, or another doubt; inactive means no such curve, though single readings can be large; an effect the other way counts as inactive or inconclusive.

SMILES | Vif-APOBEC3F blk | Vif-A3G inh | IDH1 R132H inh | Tb PGK inh | Pin1 inhibitor | LDHA block
O=C(NC1CCS(=O)(=O)C1)c1cn(Cc2ccccc2)c2ccccc12 (configuration not stated) | · | · | · | · | · | –
O=C1CSC(c2ccc(F)c(Br)c2)c2cn[nH]c2N1 (configuration not stated) | · | · | · | · | · | –
COc1ccc(/C=C2/C(=O)NC(=O)N(c3ccccc3)C2=O)cc1CN1C(=O)c2ccccc2C1=O | – | – | – | – | – | –
CCCCn1c(N)c(N(CCOC)C(=O)CN2CC=C(c3ccccc3)CC2)c(=O)[nH]c1=O | – | – | – | – | – | –
COc1ccc(OC)c(-n2c(O)c(/C=C3\C(C)=Nc4ccccc43)c(=O)[nH]c2=O)c1 | – | – | – | – | – | –
O=C1NC(=O)C(=Cc2ccc(Oc3ccc([N+](=O)[O-])cc3)cc2)C(=O)N1 | – | – | – | – | – | -32.7
Cc1nn(C)cc1C1SCC(=O)Nc2c1c(C)nn2-c1ccccc1 (configuration not stated) | · | · | · | · | · | –
COC(=O)C1=Nc2ccccc2/C1=C\c1c(O)n(-c2ccc(OC)cc2)c(=O)[nH]c1=O | – | – | – | – | – | -43.4
O=C1/C(=C/c2ccc3c(c2)OCO3)SC(=S)N1CCC(=O)N(CCO)c1ccccc1 | 22.4µM | – | – | – | · | –
ClCCN(CCCl)c1ccc(C=Cc2ccncn2)cc1 | 22.4µM | – | – | – | ? | –
COc1cc(/C=C(/C)[N+](=O)[O-])ccc1OCc1ccccc1Cl | – | – | 46.5µM | – | – | –
O=[N+]([O-])/C=C/c1ccc(Cl)cc1 | · | · | · | · | · | –
O=C1NC(=O)C(=Cc2ccccc2OCCOc2ccc([N+](=O)[O-])cc2)C(=O)N1 | – | ? | – | – | – | -80.5
Nc1ccc2c(c1)Cc1cc([N+](=O)[O-])ccc1-2 | 11.2µM | ? | – | – | – | –
CSc1nc(N)c2c(n1)OC(N)=C(C#N)C2c1ccccc1F (configuration not stated) | · | · | · | · | · | –
Cc1ccc(NC(=O)c2cn(C)c3ccccc23)cc1 | · | · | · | · | · | –
O=C(O)c1cc[c]([Hg][Cl])cc1 | – | ? | – | – | – | -61.4
COc1ccc(CCNCc2cccc(F)c2)cc1 | · | · | · | · | · | –
CN1CCC(=O)C2CCCCC21 (configuration not stated) | · | · | · | · | · | –
COc1ccc(-n2c(/C=C/c3ccc(O)c(OC)c3)nc3ccccc3c2=O)cc1 | 20µM | – | – | – | – | –
COc1cccc(C2SCC(=O)Nc3c2c(C)nn3C)c1OC (configuration not stated) | · | · | · | · | · | –
COc1ccc(N2C(=O)NC(=O)/C(=C\c3cn(C)c4ccccc34)C2=O)cc1 | 22.4µM | – | – | · | ? | –
O=c1[nH]c(=O)n(-c2ccccc2)c(O)c1/C=C1/C(c2ccccc2)=Nc2ccccc21 | – | ? | – | – | – | –
O=c1[nH]c(O)c(/C=C2\C=Nc3ccc(OCc4ccccc4)cc32)c(=O)[nH]1 | 12.6µM | – | – | – | ? | –
COC(=O)C1=Nc2ccccc2/C1=C\c1c(O)n(-c2ccc(Br)cc2)c(=O)[nH]c1=O | – | – | – | – | ? | -67.1
SMILES | Vif-APOBEC3F blk | Vif-A3G inh | IDH1 R132H inh | Tb PGK inh | Pin1 inhibitor | LDHA block
O=c1c2ccccc2nc(/C=C/c2ccccc2O)n1-c1ccc(Br)cc1 | 10µM | – | – | – | – | –
O=C1NC(=O)N(c2ccccc2F)C(=O)/C1=C/c1ccc(Sc2nc3ccccc3[nH]2)o1 | 22.4µM | – | ? | ? | ? | –
O=C(CNC12CC3CC(CC(C3)C1)C2)c1ccc(Cl)cc1 | · | · | · | · | · | -80.8
Cc1ccccc1N1C(=O)NC(=O)/C(=C\c2ccc3c(c2)CCCN3Cc2ccccc2)C1=O | – | ? | 52.1µM | – | ? | –
Cc1ccc(NC(=O)Nc2cc3c(cc2N2CCCCC2)n(C)c(=O)n3C)cc1Cl | – | – | 28.2µM | – | – | –
CCOc1ccccc1N1C(=O)CC(=O)NC1=O | – | – | – | – | – | -30.4
C1CCN(c2nc(N/N=C3\CN4CCC3CC4)nc(N3CCCCC3)n2)CC1 | · | · | · | · | · | –
Cc1cc(/C=C2\C(=O)NC(=O)N(c3ccc(Br)cc3)C2=O)c(C)n1-c1cc(C(=O)O)cc(C(=O)O)c1 | – | – | – | 14.1µM | ? | –
CCOc1ccc(N2C(=O)CC(=O)NC2=O)cc1 | – | – | – | – | – | –
C[N+](C)(C)CC1CCCC(C[N+](C)(C)C)C1=O (configuration not stated) | – | – | – | – | – | -41.0
COc1ccc(C(=O)O)cc1OC | – | – | – | – | – | –
CCN(CC)c1ccc(/C=C/[N+](=O)[O-])cc1 | 25.1µM | ? | – | – | ? | –
CN1C(=O)C(=Cc2ccccc2OCc2ccccc2Cl)C(=O)N(C)C1=O | – | – | – | – | – | -45.0
ClCCN1CCOCC1 | · | · | · | · | · | –
COc1ccc(/C=C/[N+](=O)[O-])cc1OC | · | · | · | · | · | –
COc1cccc(C(=O)C2CCCN(Cc3cccc(C)n3)C2)c1 (configuration not stated) | ? | – | – | – | – | –
COc1ccc(/C=C2/C(=O)NC(=S)N(C3CC3)C2=O)cc1CN1C(=O)c2ccccc2C1=O | – | – | – | – | – | -35.7
COc1ccc2c(c1)c(C(=O)OC(C)C(=O)NC(C)(C)C)c(C)n2C1CC1 (configuration not stated) | · | · | · | · | · | –
CCCCn1c(N)c(N(CC(C)C)C(=O)c2cc(Br)c(Br)s2)c(=O)[nH]c1=O | 25.1µM | – | – | – | – | –
